The structures appear in SMILES notation. Screen size: about 200,000 compounds; about 5,100 (2.5%) were called active. Shown is part of a subset that was picked to be rich in actives. A number with no mark means an inactive call.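 Rule for the calls: active = activation above the screen-wide mean activation plus 3 SD (cut at about 130% in these data); inactive = the rest.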

The experiment in a line: potentiators of IFN-gamma driven STAT1 reporter – cell-based, HTS, luciferase reporter, primary screen (AID 932).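 Note: raw ratio to IFN-gamma control signal so 100% means no change and 0% no light.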 Conditions: NIH 3T3 STAT1-luciferase reporter, luminescence, at 5.5 µM, stronger effect = higher value, 100% = IFN-gamma alone, no compound. (In a reporter assay the amount or activity of a reporter protein is the signal.)
On to `CC(=O)c1sc(NC(=O)c2cccc3ccccc23)nc1C`, for which the activation (% of control) is 114%.

Regarding `Fc1ccc2nc(N3CCCCC3)sc2c1`, the activation (% of control) was 147% (active). For `CN(c1ccccc1)S(=O)(=O)c1ccc(Cl)c(C(=O)NCCc2c[nH]c3ccccc23)c1`, the activation (% of control) is 95%.

In the case of `Cc1cccc(NC(=O)c2ccc3ccccc3n2)n1`, the activation (% of control) was 131% (active). In the case of `CCCCn1c(=O)c(C(C)=O)c(O)c2ccccc21`, the activation (% of control) is 95.7%.

For `O=c1c(-c2ccccc2)coc2cc(O)ccc12`, the activation (% of control) was 137% (active). For `CC(=O)c1cnc(-c2ccccc2)s1`, the activation (% of control) was 116%. With `O=C(c1cccc2ccccc12)N1CCN(c2ccccc2F)CC1`, the activation (% of control) was 101%. Consider `Cc1nnc(NC(=O)/C=C/c2ccco2)s1`, for which the activation (% of control) was 105%.

For the compound `N=C1C(=O)OCC1c1ccccc1NC(=O)CN1CCCCC1` (configuration not stated), the activation (% of control) is 86.4%. Turning to `CCOc1ccc2nc(NCCNS(=O)(=O)c3ccccc3)c(C#N)cc2c1`, the activation (% of control) is 102%. On to `CCn1c(CSCc2c(Cl)cccc2Cl)n[nH]c1=S`, for which the activation (% of control) is 98.8%. As to `COc1cc(OC)cc(-c2nnc(SCC(=O)Nc3ccc(C(=O)O)cc3)s2)c1`, the activation (% of control) is 92.8%. `O=C(O)c1ccc(NC(=O)C2CCCCC2)cc1`: the activation (% of control) was 99.3%. In the case of `Cc1ccnc(N2CCCC(C(=O)Nc3cc(F)ccc3C)C2)n1` (configuration not stated), the activation (% of control) is 104%. On to `CCN(CC)C(=O)CSc1nc2ccccc2o1`, for which the activation (% of control) is 110%.

With `CCN1CCN(C(=O)CCN2C(=O)c3ccccc3C2=O)CC1`, the activation (% of control) is 96.8%. As for `CCCC(=O)Nc1nnc(-c2ccccc2)o1`, the activation (% of control) was 103%.

Turning to `CCOc1ccc2nc(/N=C/c3nc(-c4ccccc4)oc3O)sc2c1`, the activation (% of control) was 104%. On to `Cc1cc(C)nc(NS(=O)(=O)c2ccc(N/C=C\C(=O)c3cccs3)cc2)n1`, for which the activation (% of control) was 135% (active). Consider `O=C(Nc1ccccc1Cl)c1ccc2nsnc2c1`, for which the activation (% of control) is 133% (active). Take `CCCOc1ccc(C(=O)NCCc2ccccc2)cc1`: the activation (% of control) is 76.1%. Then `O=C(COC(=O)Cn1cnc2ccccc21)Nc1cccc2c1C(=O)c1ccccc1C2=O`, with 104%. As for `CC(C)Oc1ccc(Cc2n[nH]c(=S)n2Cc2ccccc2)cc1Cl`, the activation (% of control) is 90.5%. With `O=C(Nc1ccc(Cl)cn1)c1ccc2c(c1)OCCO2`, the activation (% of control) was 74.1%.

Regarding `CO/N=C(\N)c1ccc([N+](=O)[O-])cc1`, the activation (% of control) is 97.7%. For `CS(=O)(=O)n1nc(-c2ccco2)nc1N` the value was 105%.

The record behind these values is PubChem BioAssay AID932 (The Scripps Research Institute Molecular Screening Center, 2007).
